# Data published in PubChem BioAssay (Tox21).
# Records with an inconclusive call do not appear. Unmarked numbers belong to inactive results. Calls follow the shape of the dose curve; as a rule, active = well fitted activation curve with a large enough effect in the repeat runs; inconclusive = weak or mixed curves; inactive = flat fitted curve, though single readings scatter.
# Experiment: A CellTox Green Cytotoxicity Assay to monitor cytotoxicity in HepG2 cells - 8 hour (AID 1224890); also: nearly all actives have a fitted effect of over 45% in size
# Settings: CellTox Green fluorescence; series mostly up to 76.8 µM; cytotoxicity increase: at the top concentration
# Summary of the method: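 Fluorescent DNA-binding dye, 600 HepG2 cells/well, 5 h preincubation then compound in DMSO; same plates read at 0–40 h, 37 C.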
# % is scaled to controls: 0 for no effect and ±100 for the full control effect.
row,SMILES,cytotoxicity increase
1,CC(CCc1ccc2c(c1)OCO2)NN (stereo not given),1.11% [at 35.3 µM]
2,CO[Si](C)(OC)OC,-26%
3,CCC1(C)CC(=O)NC1=O (stereo not given),-10.8% [at 35.3 µM]
4,CC(=O)CC(c1ccc([N+](=O)[O-])cc1)c1c(O)c2ccccc2oc1=O (stereo not given),-0.505% [at 35.3 µM]
5,COc1ccc([C@@H]2Sc3ccccc3NC(=O)[C@@H]2O)cc1,-2.99% [at 35.3 µM]
6,Nc1nc(Cl)nc2c1ncn2[C@@H]1O[C@H](CO)[C@@H](O)[C@@H]1F,-11.5% [at 35.3 µM]
7,C=CC(C)(C)CC(=O)OC,3.36%
8,O=C(O)C(Cc1cc(I)c(O)c(I)c1)c1ccccc1 (stereo not given),-3.04% [at 35.3 µM]
9,CO[C@@]12[C@H](COC(N)=O)C3=C(C(=O)C(C)=C(N)C3=O)N1C[C@@H]1N[C@@H]12,-0.436% [at 35.3 µM]
10,CC1=NN(c2ccc(C(=O)O)cc2)C(=O)C1,-8.65%
11,CN(C)C(=O)Nc1ccc(Oc2ccc(Cl)cc2)cc1,4.82%
12,CCCCC(=O)O[C@]1(C(=O)CO)CC[C@H]2[C@@H]3CCC4=CC(=O)CC[C@]4(C)[C@H]3[C@@H](O)C[C@@]21C,-9.61% [at 35.3 µM]
13,C1COCO1,4%
14,Cc1ccnc2ccccc12,14.2%
15,CO[C@H]1O[C@H](CO)[C@@H](O)[C@H](O)[C@H]1O,-8.16%
16,CC(=O)Oc1ccc(C(=C2CCCCC2)c2ccc(OC(C)=O)cc2)cc1,-10.9% [at 35.3 µM]
17,CCc1cccc(N(C)C(N)=Nc2cccc3ccccc23)c1,-3.28% [at 35.3 µM]
18,CCCCCCCC/C=C\CCCCCCCC(=O)OC,-2.39%

row,SMILES,cytotoxicity increase
1,ON(Cc1ccccc1)Cc1ccccc1,0.103%
2,CCC(C)(C)C1CCC(O)CC1 (stereo not given),22.9%
3,c1cc[c]([Bi]([c]2ccccc2)[c]2ccccc2)cc1,3.72%
4,CC(C)(C)C(=O)O,0.248%
5,NCC1CCCC(CN)C1 (stereo not given),6.18%
6,Cc1occc1C(=O)Nc1ccc(C(=O)N2CCC(F)(F)/C(=C\C(=O)N3CCC(N4CCCCC4)CC3)c3ccccc32)cc1,-6.34% [at 35.3 µM]
7,COc1cc2c(cc1OC)-c1cc(=Nc3c(C)cc(C)cc3C)n(C)c(=O)n1CC2,-0.693% [at 35.3 µM]
8,Cc1ccccc1N1C(=O)c2cc(S(N)(=O)=O)c(Cl)cc2NC1C (stereo not given),-5.46% [at 35.3 µM]
9,C=CC(=C)CCCC(C)(C)OC(C)=O,-9.78%
10,NC(=O)N(O)[C@@H]1COc2cc(OCc3ccccc3)ccc21,0.18%
11,O=C(OCCOCCO)c1ccccc1Nc1cccc(C(F)(F)F)c1,22.6% [at 35.3 µM]
12,OCC1CC=CCC1 (stereo not given),-5.6%
13,CC(C)CCCCCOC(=O)CCCCC(=O)OCCCCCC(C)C,-8.69%
14,CO[C@H]1C=CO[C@@]2(C)Oc3c(C)c(O)c4c(O)c(c5c(c4c3C2=O)=NC2(CCN(CC(C)C)CC2)N=5)NC(=O)/C(C)=C\C=C/[C@H](C)[C@H](O)[C@@H](C)[C@@H](O)[C@@H](C)[C@H](OC(C)=O)[C@@H]1C,-14.8%
15,CN1Cc2cc(C(=O)N3CCC(C4CCNCC4)CC3)ccc2N[C@@H](CC(=O)O)C1=O,-8.36% [at 35.3 µM]
16,COC(=O)c1cc(Cl)ccc1NS(=O)(=O)C(F)(F)F,6.64% [at 35.3 µM]
17,CCc1c2c(nc3ccc(OC(=O)N4CCC(N5CCCCC5)CC4)cc13)-c1cc3c(c(=O)n1C2)COC(=O)[C@]3(O)CC,0.512% [at 35.3 µM]
